The text below walks through data of PubChem BioAssay (Tox21).

Results filed as inconclusive are left out. Calls of active or inactive are those of the source. Unless noted, calls follow the shape of the dose curve; as a rule, active = well fitted curve in the direction sought with a large enough effect in the repeat runs; inconclusive = weak or mixed curves; inactive = no such curve, though single readings can be large; an effect the other way counts as inactive or inconclusive.

Assay [1] is described as follows: qHTS assay to identify small molecule antagonists of the thyroid receptor (TR) signaling pathway - cell viability counter screen (AID 743064). Also: nearly all actives have a fitted effect of over 50% in size. In outline: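 Viability of T3-stimulated (1 nM final) GH3.TRE-Luc cells is measured by CellTiter-Fluor fluorescence after 23.5 h compound exposure at 37 °C plus 30 min reagent incubation.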
A general note: In qHTS, concentration-response curves come from the screen itself.

The nature of assay [2]: qHTS assay to identify small molecule antagonists of the thyroid receptor (TR) signaling pathway (AID 743065). Also: series mostly up to about 70 µM; nearly all actives have a fitted effect of over 55% in size. In outline: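 GH3.TRE-Luc rat pituitary cells carrying two TR response elements driving luciferase were plated for 4 h, given compound plus 1 nM T3 (final), and incubated 23.5 h at 37 C. ONE-Glo luminescence measured reporter inhibition; CellTiter-Fluor fluorescence tracked cytotoxicity.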

Assay [3] concerns thyroid hormone receptor (rat, GH3 cells). The assay can be described thus: qHTS assay to identify small molecule agonists of the thyroid receptor (TR) signaling pathway (AID 743066; calls by dose curve).
Assay [4] in a line: qHTS assay to identify small molecule antagonists of the estrogen receptor alpha (ER-alpha) signaling pathway - cell viability counter screen (AID 743074; calls by dose curve;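 also: HEK293 cells carrying ER-alpha-UAS-bla reporter stimulated with 17beta-estradiol; nearly all actives have a fitted effect of over 45% in size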).
Assay [5] is described as follows: qHTS assay to identify small molecule antagonists of the estrogen receptor alpha (ER-alpha) signaling pathway using the BG1 cell line - cell viability counter screen (AID 743081).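 Also: compound given together with 17beta-estradiol as the ER stimulus; series mostly up to about 70 µM; nearly all actives have a fitted effect of over 45% in size.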
The target of a further assay is Aromatase (Homo sapiens) (UniProt P11511). The assay can be described thus: qHTS assay to identify aromatase inhibitors (AID 743083). Also: series mostly up to about 70 µM; nearly all actives have a fitted effect of over 55% in size.
Assay [6] can be described thus: qHTS assay to identify aromatase inhibitors - cell viability counter screen (AID 743084).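 Also: cells stimulated with testosterone during compound exposure; nearly all actives have a fitted effect of over 55% in size.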
The target in assay [7] is Aryl hydrocarbon receptor (Homo sapiens) (UniProt P35869). The assay can be described thus: qHTS assay to identify small molecule that activate the aryl hydrocarbon receptor (AhR) signaling pathway (AID 743085).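 Also: HG2L7.5c1 human HepG2 liver cells with stably integrated DRE-driven firefly reporter; series mostly up to about 70 µM; nearly all actives have a fitted effect of over 15% in size.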 In outline: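 A multiplexed format paired cell viability (CellTiter-Fluor fluorescence) with AhR-dependent luciferase output (ONE-Glo luminescence) in the same wells of HepG2 DRE-luc cells after 24 h compound exposure at 37C.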

The nature of assay [8]: qHTS assay to identify small molecule that activate the aryl hydrocarbon receptor (AhR) signaling pathway - cell viability counter screen (AID 743086).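 Also: HepG2 liver cells carrying the AhR DRE luciferase reporter; series mostly up to about 70 µM; nearly all actives have a fitted effect of over 45% in size.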 In outline: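 HepG2-AhR-luc (HG2L7.5c1) cells, 4000/well, were preincubated 5 h at 37C, exposed to compound in qHTS format for 24 hr at 37C, then given CellTiter-Fluor for 30 min; viability was read as fluorescence in the reporter wells.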

Assay [9] has as its target Peroxisome proliferator-activated receptor gamma (Homo sapiens) (UniProt P37231). The assay can be described thus: qHTS assay to identify small molecule antagonists of the peroxisome proliferator-activated receptor gamma (PPARg) signaling pathway (AID 743191; calls by dose curve; also: series mostly up to about 63 µM; nearly all actives have a fitted effect of over 30% in size). In outline:
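GeneBLAzer PPARg UAS-bla HEK293H cells carrying a UAS-driven beta-lactamase reporter were plated at 3000 cells/well, preincubated 5 h at 37C, then given compound for 17 h at 37C; LiveBLAzer B/G FRET substrate was read after 1 h at room temperature.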

Assay [10] is described as follows: qHTS assay for small molecule agonists of the antioxidant response element (ARE) signaling pathway (AID 743202; active = well fitted activation curve with a large enough effect in the signal ratio in the repeat runs, not every such curve was filed as active; the % refers to the signal ratio). Summed up:
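Steps: seed ARE-bla HepG2 cells (2,000/well); incubate 5 h at 37 C; add compounds by pin tool; incubate 16 h at 37 C; add FRET substrate; read fluorescence after 2 h at RT.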

Assay [11] is described as follows: qHTS assay for small molecule agonists of the antioxidant response element (ARE) signaling pathway - cell viability counter screen (AID 743203; calls by dose curve; also: nearly all actives have a fitted effect of over 55% in size; also: potency is read from the fitted curve at half-maximal effect). Summed up: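 Luminescence read-out (CellTiter-Glo, 30 min at room temperature) measured cell viability in the same wells as the ARE beta-lactamase reporter. HepG2 ARE-bla cells were treated with compounds for 16 hrs at 37C/5% CO2.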

Assay [12] is described as follows: qHTS assay for small molecule activators of the heat shock response signaling pathway - cell viability counter screen (AID 743209). Also: nearly all actives have a fitted effect of over 50% in size. Also: potency is read from the fitted curve at half-maximal effect. In outline: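 HSE-bla HeLa; 1500 cells/well; overnight 37 C, 5% CO2; compound 5 h 37 C; LiveBLAzer B/G substrate 2.5 h RT; CellTiter-Glo 30 min RT; luminescence.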
The nature of assay [13]: qHTS assay for small molecule activators of the heat shock response signaling pathway (AID 743210; active = well fitted activation curve with a large enough effect in the signal ratio in the repeat runs, with a control signal flat, not every such curve was filed as active; the % refers to the signal ratio;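 also: HeLa cells with beta-lactamase reporter driven by heat shock elements; series mostly up to about 63 µM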). Summed up: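 Activation of heat shock element-controlled beta-lactamase expression is measured in HeLa cells by LiveBLAzer FRET fluorescence, with compound exposure lasting 5 h at 37 C and substrate loading 2.5 h at room temperature.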
Assay [14] has as its target Peroxisome proliferator-activated receptor gamma (Homo sapiens) (UniProt P37231). The assay can be described thus: qHTS assay to identify small molecule agonists of the peroxisome proliferator-activated receptor gamma (PPARg) signaling pathway (AID 743094; active = well fitted activation curve with a large enough effect in the signal ratio in the repeat runs, not every such curve was filed as active; the % refers to the signal ratio). Summed up:
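HEK293H PPARg-bla cells, 5 h settle at 37C/5% CO2; compound (DMSO) 17 h, 37C; B/G FRET substrate 1 h RT; fluorescence intensity read-out. qHTS format.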

A short description of assay [15]: qHTS assay to identify small molecule antagonists of the peroxisome proliferator-activated receptor gamma (PPARg) signaling pathway - cell viability counter screen (AID 743194). Also: nearly all actives have a fitted effect of over 55% in size. Also: potency is read from the fitted curve at half-maximal effect. In outline: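 PPARg-UAS-bla HEK293H cells were plated, rested 5 h at 37 C, then treated with compounds plus rosiglitazone (50 nM final) for 17 h at 37 C; viability was then read by CellTiter-Glo luminescence after 30 min at room temperature.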

Aryl hydrocarbon receptor (Homo sapiens), sequence (P35869 whole entry, looked up): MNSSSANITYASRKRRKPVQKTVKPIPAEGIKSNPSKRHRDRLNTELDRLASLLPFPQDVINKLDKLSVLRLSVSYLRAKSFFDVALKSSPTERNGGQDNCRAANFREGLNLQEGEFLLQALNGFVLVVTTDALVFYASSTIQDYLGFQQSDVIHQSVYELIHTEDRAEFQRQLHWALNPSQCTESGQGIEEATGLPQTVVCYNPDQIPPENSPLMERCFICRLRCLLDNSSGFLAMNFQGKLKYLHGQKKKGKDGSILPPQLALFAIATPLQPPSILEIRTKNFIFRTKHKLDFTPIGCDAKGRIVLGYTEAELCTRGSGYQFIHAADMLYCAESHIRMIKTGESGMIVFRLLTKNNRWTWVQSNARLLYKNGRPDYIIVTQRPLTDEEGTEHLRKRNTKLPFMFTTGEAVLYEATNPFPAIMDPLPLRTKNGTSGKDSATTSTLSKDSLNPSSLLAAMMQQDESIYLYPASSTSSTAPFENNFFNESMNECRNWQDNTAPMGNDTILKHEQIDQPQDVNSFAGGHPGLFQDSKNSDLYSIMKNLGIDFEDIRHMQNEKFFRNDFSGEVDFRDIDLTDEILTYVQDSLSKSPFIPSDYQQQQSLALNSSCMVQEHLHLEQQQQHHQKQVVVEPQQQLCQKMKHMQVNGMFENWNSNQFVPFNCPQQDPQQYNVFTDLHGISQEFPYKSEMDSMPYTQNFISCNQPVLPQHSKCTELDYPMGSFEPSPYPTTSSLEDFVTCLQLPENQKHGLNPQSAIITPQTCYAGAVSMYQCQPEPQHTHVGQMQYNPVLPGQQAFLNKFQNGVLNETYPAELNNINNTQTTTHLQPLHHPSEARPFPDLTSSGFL
Aromatase (Homo sapiens), sequence (P11511 whole entry, looked up): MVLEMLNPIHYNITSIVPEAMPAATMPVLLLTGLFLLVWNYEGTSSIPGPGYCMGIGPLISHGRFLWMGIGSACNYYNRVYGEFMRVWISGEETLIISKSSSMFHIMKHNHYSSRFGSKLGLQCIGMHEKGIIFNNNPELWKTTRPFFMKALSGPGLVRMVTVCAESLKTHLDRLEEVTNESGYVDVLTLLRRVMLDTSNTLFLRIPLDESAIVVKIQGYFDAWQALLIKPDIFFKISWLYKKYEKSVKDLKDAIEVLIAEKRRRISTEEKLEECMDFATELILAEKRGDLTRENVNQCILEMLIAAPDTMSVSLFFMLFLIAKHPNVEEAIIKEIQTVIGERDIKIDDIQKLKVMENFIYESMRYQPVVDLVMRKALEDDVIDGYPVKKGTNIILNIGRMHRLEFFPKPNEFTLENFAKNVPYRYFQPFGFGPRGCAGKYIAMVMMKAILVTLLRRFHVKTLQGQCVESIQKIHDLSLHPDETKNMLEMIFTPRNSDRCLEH
Peroxisome proliferator-activated receptor gamma (Homo sapiens), sequence (P37231 whole entry, looked up): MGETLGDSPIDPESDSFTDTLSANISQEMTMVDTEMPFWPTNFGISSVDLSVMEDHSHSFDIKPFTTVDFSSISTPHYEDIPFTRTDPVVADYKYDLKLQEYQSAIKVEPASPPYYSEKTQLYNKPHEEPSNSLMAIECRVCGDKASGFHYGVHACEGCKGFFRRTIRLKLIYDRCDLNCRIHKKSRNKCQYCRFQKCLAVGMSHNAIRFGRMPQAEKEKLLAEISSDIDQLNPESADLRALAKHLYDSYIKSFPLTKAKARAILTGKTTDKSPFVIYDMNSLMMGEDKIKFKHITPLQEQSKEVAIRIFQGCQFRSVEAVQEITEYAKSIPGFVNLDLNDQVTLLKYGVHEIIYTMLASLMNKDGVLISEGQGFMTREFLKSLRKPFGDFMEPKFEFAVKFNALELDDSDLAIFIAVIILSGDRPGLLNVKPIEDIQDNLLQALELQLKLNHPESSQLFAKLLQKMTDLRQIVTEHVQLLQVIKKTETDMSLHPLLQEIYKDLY

As to `CC1=CC[C@@]23C[C@@H]1C(C)(C)[C@@H]2CC[C@H]3C`, the Potency result (in [1]; in assay [2]; in assay [3]; in assay [4]; in assay [5]; in the assay with Aromatase (Homo sapiens)) was “inactive” each time. The Potency entry in assay [6], in assay [7], in assay [8], in assay [9], in [10] and in [11] was “inactive” each time. Moreover, the Potency entry in assay [12] and in [13] was “inactive” in each case.

Regarding `CC1CCC(C(C)CS)CC1S` (stereo unspecified), the Potency entry (in assay [1]; in assay [2]; in assay [3]; in assay [4]; in [5]; with Aromatase (Homo sapiens)) was “inactive” throughout. The Potency result in assay [6], in [7] and in [8] was “inactive” throughout. The Potency in [11] was 15.4 µM (active); in assay [12] it was 38.9 µM (active).

On to `C1=CCC2CC=CC2C1` (stereo unspecified), for which the Potency entry (in [1]; in assay [2]; in assay [3]; in assay [4]; in [5]; with Aromatase (Homo sapiens)) was “inactive” in each case. The Potency result in assay [6], in assay [8], in assay [9], in assay [15], in assay [11] and in assay [12] was “inactive” throughout. In assay [13], the Potency entry was “inactive”. In addition, in assay [14], the call was inactive.

Take `CC(=O)N[C@@H](Cc1ccc(O)cc1)C(=O)O`: the Potency entry in assay [1], in assay [2], in assay [3], in assay [4], in assay [5] and in assay [8] was “inactive” each time. Moreover, the Potency entry in assay [15], in [10], in assay [11], in assay [12] and in assay [13] was “inactive” each time.

As to `CC[C@H]1OC(=O)[C@H](C)[C@@H](O[C@H]2C[C@@](C)(OC)[C@@H](O)[C@H](C)O2)[C@H](C)[C@@H](O[C@@H]2O[C@H](C)C[C@H](N(C)C)[C@H]2O)[C@](C)(O)C[C@@H](C)C(=O)[C@H](C)[C@@H](O)[C@]1(C)O`, the Potency entry (in [1]; in assay [2]; in assay [3]; in assay [4]; in assay [5]; in the assay with Aromatase (Homo sapiens)) was “inactive” throughout. In addition, the Potency result in assay [6], in [7], in assay [8], in [15], in assay [10] and in [13] was “inactive” throughout. Further, the compound was called inactive in assay [14].

On to `CC(=O)C(C)=O`, for which the Potency entry (in assay [1]; in assay [2]; in assay [3]; in assay [4]; in assay [5]; with Aromatase (Homo sapiens)) was “inactive” throughout. In addition, the Potency entry in assay [6], in assay [7], in assay [8], in [15], in assay [10] and in assay [11] was “inactive” throughout. Besides, the Potency entry in assay [12] and in assay [13] was “inactive” each time.

For the compound `CC(CN(CCN(CC(C)OCCO)CC(C)OCCO)CC(C)OCCO)OCCO` (stereo unspecified), the Potency result (in assay [1]; in assay [2]; in assay [3]; in assay [4]; in [5]; in the assay with Aromatase (Homo sapiens)) was “inactive” each time. Besides, the Potency entry in assay [6], in assay [8], in assay [12] and in [13] was “inactive” each time. Besides, the call in assay [14] was inactive. Moreover, the Potency in assay [15] is 37.5 µM (active); in assay [11], 33.1 µM (active).

As to `CCCCCCC(O)CCCCCCCCCCC(=O)OC` (stereo unspecified), the Potency result in assay [1], in [2], in [3], in [4], in assay [5] and in assay [8] was “inactive” each time. Besides, the Potency entry in assay [10], in assay [11] and in [12] was “inactive” in each case.

For `O=C1CC[C@@H](C(=O)O)N1`, the Potency result (in [1]; in assay [2]; in [3]; in assay [4]; in assay [5]; with Aromatase (Homo sapiens)) was “inactive” in each case. The Potency result in assay [6], in [7], in assay [8], in assay [15], in assay [10] and in assay [11] was “inactive” throughout. The Potency result in assay [12] was “inactive”. Further, the result in [14] was inactive.

For `CC(O)Cn1cnc2c1c(=O)n(C)c(=O)n2C` (stereo unspecified), the Potency result (in assay [1]; in [2]; in [3]; in assay [5]; with Aromatase (Homo sapiens); in assay [6]) was “inactive” each time. The Potency entry in assay [7], in assay [8], in assay [15], in assay [10], in assay [11] and in assay [12] was “inactive” throughout. Besides, in assay [13], the Potency entry was “inactive”.

Turning to `CC1CCCO1` (stereo unspecified), the Potency result (in assay [1]; in assay [2]; in assay [3]; in assay [4]; in assay [5]; with Aromatase (Homo sapiens)) was “inactive” throughout. The Potency entry in [6], in assay [7], in assay [8], in assay [15], in assay [11] and in assay [12] was “inactive” throughout. Moreover, in assay [13], the Potency entry was “inactive”.

As to `Cc1ccc(Cl)cc1N`, the Potency result (in [1]; in assay [2]; in assay [3]; in [4]; in assay [5]; with Aromatase (Homo sapiens)) was “inactive” each time. Further, the Potency entry in [6], in assay [7], in assay [8], in assay [15], in assay [11] and in [12] was “inactive” each time. Besides, in assay [13], the Potency result was “inactive”. For the same compound, the outcome in assay [14] was inactive.

On to `O=C(O)CCCc1c[nH]c2ccccc12`, for which the Potency result (in assay [1]; in assay [2]; in [3]; in assay [4]; in assay [5]; in the assay with Aromatase (Homo sapiens)) was “inactive” each time. For the same compound, the Potency entry in [6], in assay [7], in [8], in assay [9], in assay [15] and in assay [10] was “inactive” in each case. For the same compound, the Potency entry in assay [11], in assay [12] and in assay [13] was “inactive” throughout.

With `CC(C)(O)c1coc(S(=O)(=O)NC(=O)Nc2c3c(cc4c2CCC4)CCC3)c1`, the Potency result (in assay [1]; in [2]; in assay [3]; in assay [4]; in [5]; with Aromatase (Homo sapiens)) was “inactive” each time. Moreover, the Potency result in assay [6], in assay [8], in [9], in assay [15], in [11] and in assay [12] was “inactive” throughout. Further, the Potency result in assay [13] was “inactive”. The compound was classed as inactive in assay [14].

Turning to `CC(=O)NCCO`, the Potency result (in assay [1]; in assay [2]; in [3]; in assay [4]; in assay [5]; with Aromatase (Homo sapiens)) was “inactive” each time. Also, the Potency entry in assay [6], in [7], in assay [8], in assay [15], in assay [11] and in [12] was “inactive” throughout. Moreover, in assay [13], the Potency entry is “inactive”. Besides, the call in assay [14] was inactive.
